For 7 compounds, outcome and AC50 results are on record in PubChem BioAssay (EPA / NIEHS).

Active and inactive are the calls of the source. Rule for the calls: active = hit-call score of the fitted dose curve at least 0.9, where 1 is the maximum; inactive = score below 0.9.

The AC50 is the concentration at which the activity in the assay is half-maximal.

Conditions in all cases: mRNA level, 48 h; actives raise or lower the signal
Read-out in test [1]: Fatty acid synthase (Homo sapiens) (UniProt P49327)
The experiment in a line: LTEA_HepaRG_FASN: Life Technologies and Expression Analysis (LTEA) Assay for Fatty Acid Synthase (FASN) using HepaRG (AID 2283448). The method in brief:
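FASN transcript measured by TaqMan qRT-PCR, normalised to three housekeeping genes, after 48 h chemical exposure of HepaRG cells. Eight-point half-log series from 100 uM in 0.5% DMSO, duplicates; gain or loss fitted against vehicle.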

Read-out in test [2]: Cyclin D2 (CCND2), CCND2 (gene 894)
As to the kind of experiment: LTEA_HepaRG_CCND2: Life Technologies and Expression Analysis (LTEA) Assay for Cyclin D2 (CCND2) using HepaRG (AID 2283449).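 Note: CCND2 transcript measured by TaqMan qRT-PCR and normalised to three housekeeping genes.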 Put shortly: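 In this HepaRG study, an eight-point concentration series (max 100 uM, 0.5% DMSO) is applied for 48 h. CCND2 mRNA change is derived by qRT-PCR normalised to ACTB, GAPDH and POLR2A.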

Read-out in test [3]: Cyclin Dependent Kinase Inhibitor 1A (CDKN1A), CDKN1A (gene 1026)
The experiment in a line: LTEA_HepaRG_CDKN1A: Life Technologies and Expression Analysis (LTEA) Assay for Cyclin Dependent Kinase Inhibitor 1A (CDKN1A) using HepaRG (AID 2283450). Put shortly: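 Read-out is CDKN1A mRNA by TaqMan qRT-PCR, normalized to three housekeeping genes and fitted in both directions against the DMSO baseline. Human HepaRG cells were treated 48 h with test chemicals up to 100 uM in half-log steps, 0.5% DMSO.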

Read-out in test [4]: Cyclin D1 (CCND1), CCND1 (gene 595)
The experiment in a line: LTEA_HepaRG_CCND1: Life Technologies and Expression Analysis (LTEA) Assay for Cyclin D1 (CCND1) using HepaRG (AID 2283451).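 For AC50: TaqMan qRT-PCR transcript level normalised to ACTB GAPDH and POLR2A housekeeping genes.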 The method in brief:
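HepaRG plated 48 h, medium switched to serum-free induction medium, chemicals added in duplicate (top 100 uM, half-log steps, 0.5% DMSO) for 48 h, cells lysed, RNA measured by TaqMan qRT-PCR.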

Read-out in test [5]: catalase (CAT), CAT (gene 847)
The experiment in a line: LTEA_HepaRG_CAT: Life Technologies and Expression Analysis (LTEA) Assay for catalase (CAT) using HepaRG (AID 2283452). Put shortly:
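Differentiated HepaRG cells in serum-free induction medium were dosed 48 h in duplicate, eight half-log concentrations from 100 uM in 0.5% DMSO. Transcript measured by TaqMan qRT-PCR, normalised to ACTB/GAPDH/POLR2A, fitted bidirectionally against DMSO.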

Read-out in test [6]: flavin-containing dimethylaniline monooxygenases 3 (FMO3), FMO3 (gene 2328)
As to the kind of experiment: LTEA_HepaRG_FMO3: Life Technologies and Expression Analysis (LTEA) Assay for flavin-containing dimethylaniline monooxygenases 3 (FMO3) using HepaRG (AID 2283453).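 For AC50: FMO3 transcript by TaqMan qRT-PCR normalized to ACTB GAPDH and POLR2A.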 Put shortly: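 FMO3 transcript quantified by TaqMan qRT-PCR against three housekeeping genes after 48 h chemical exposure of HepaRG cells. Eight-point half-log series, top 100 uM, 0.5% DMSO vehicle; phenobarbital 1mM induction control; up- or down-regulation fitted.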

Read-out in test [7]: Cytochrome P450 (CYP1A1), CYP1A1 (gene 1543)
The experiment in a line: LTEA_HepaRG_CYP1A1: Life Technologies and Expression Analysis (LTEA) Assay for Cytochrome P450 (CYP1A1) using HepaRG (AID 2283454). Put shortly:
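HepaRG, 48 h post-plating switched to serum-free induction medium; 8-pt conc-response (top 100 uM, half-log, 0.5% DMSO), duplicates, 48 h. Lysis in RLT, TaqMan qRT-PCR for CYP1A1; gain or loss vs DMSO.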

Read-out in test [8]: Forkhead box O1 (FOXO1), FOXO1 (gene 2308)
The experiment in a line: LTEA_HepaRG_FOXO1: Life Technologies and Expression Analysis (LTEA) Assay for Forkhead box O1 (FOXO1) using HepaRG (AID 2283456). The method in brief: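 Using one lot of HepaRG hepatic cells kept in 0.5% DMSO, the team applied test chemicals in duplicate, half-log dilutions from 100 uM, for 48 h. Expression, normalised to ACTB/GAPDH/POLR2A, was compared with vehicle in either direction.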

Read-out in test [9]: growth arrest and DNA damage 45 (GADD45A), GADD45A (gene 1647)
As to the kind of experiment: LTEA_HepaRG_GADD45A: Life Technologies and Expression Analysis (LTEA) Assay for growth arrest and DNA damage 45 (GADD45A) using HepaRG (AID 2283458). The method in brief:
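GADD45A expression was measured by TaqMan qRT-PCR against three housekeeping genes (ACTB, GAPDH, POLR2A) after 48 h treatment of HepaRG cells. Eight-point half-log series up to 100 uM in 0.5% DMSO, run in duplicate.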

Read-out in test [10]: Forkhead box O3 (FOXO3), FOXO3 (gene 2309)
The experiment in a line: LTEA_HepaRG_FOXO3: Life Technologies and Expression Analysis (LTEA) Assay for Forkhead box O3 (FOXO3) using HepaRG (AID 2283459). Put shortly: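 Gene-expression endpoint: FOXO3 transcript level by qRT-PCR in HepaRG cultures treated 48 h with chemicals up to 100 uM (half-log, 0.5% DMSO vehicle).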

Read-out in test [11]: ABC Transporter (ABCB1), ABCB1 (gene 5243)
The experiment in a line: LTEA_HepaRG_ABCB1: Life Technologies and Expression Analysis (LTEA) Assay for ABC Transporter (ABCB1) using HepaRG (AID 2283460). Put shortly:
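Human liver HepaRG line treated 48 h with up to 100 uM compound (eight half-log points, 0.5% DMSO); ABCB1 mRNA change fitted bidirectionally against DMSO controls.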

Read-out in test [12]: growth arrest and DNA damage 45 (GADD45B), GADD45B (gene 4616)
The experiment in a line: LTEA_HepaRG_GADD45B: Life Technologies and Expression Analysis (LTEA) Assay for growth arrest and DNA damage 45 (GADD45B) using HepaRG (AID 2283461). Put shortly:
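HepaRG, ~100,000 cells/well, 48 h plating; serum-free induction medium; cpd 100 uM top, half-log x8, 0.5% DMSO, duplicate, 48 h; lysis in RLT, RNA isolation, qRT-PCR; norm ACTB/GAPDH/POLR2A; bidirectional fit vs DMSO.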

Read-out in test [13]: ABC Transporter (ABCC3), ABCC3 (gene 8714)
As to the kind of experiment: LTEA_HepaRG_ABCC3: Life Technologies and Expression Analysis (LTEA) Assay for ABC Transporter (ABCC3) using HepaRG (AID 2283462). Put shortly:
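Human HepaRG, 48 h dosing, 8-pt half-log series from 100 uM, 0.5% DMSO vehicle, duplicates. ABCC3 mRNA by TaqMan qRT-PCR, housekeeping-normalized; bidirectional curve fit vs DMSO.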

Read-out in test [14]: ABC Transporter (ABCB11), ABCB11 (gene 8647)
The experiment in a line: LTEA_HepaRG_ABCB11: Life Technologies and Expression Analysis (LTEA) Assay for ABC Transporter (ABCB11) using HepaRG (AID 2283463). The method in brief:
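Using HepaRG cultures held in 0.5% DMSO, chemicals were tested at half-log dilutions from 100 uM for 48 h. Induction or suppression of ABCB11 mRNA, normalized to ACTB, GAPDH and POLR2A, was fitted bidirectionally against vehicle.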

Read-out in test [15]: ABC Transporter (ABCC2), ABCC2 (gene 1244)
The experiment in a line: LTEA_HepaRG_ABCC2: Life Technologies and Expression Analysis (LTEA) Assay for ABC Transporter (ABCC2) using HepaRG (AID 2283464). Put shortly:
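HepaRG, 48 h post-plating; serum-free induction medium; cpd 8-pt, 100 uM top, half-log, 0.5% DMSO, duplicate, 48 h. Readout: ABCC2 mRNA by qRT-PCR, norm. ACTB/GAPDH/POLR2A. Bidirectional fit vs DMSO baseline.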

Read-out in test [16]: Broad substrate specificity ATP-binding cassette transporter ABCG2 (Homo sapiens) (UniProt Q9UNQ0)
The experiment in a line: LTEA_HepaRG_ABCG2: Life Technologies and Expression Analysis (LTEA) Assay for ABC Transporter (ABCG2) using HepaRG (AID 2283465). The method in brief: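 Gene expression of ABCG2 in HepaRG liver cells is quantified by qRT-PCR following 48 h exposure across an eight-point series topping at 100 uM. Values come from bidirectional fitting relative to DMSO vehicle.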

Read-out in test [17]: Tumor necrosis factor receptor superfamily member 6 (Homo sapiens) (UniProt P25445)
As to the kind of experiment: LTEA_HepaRG_FAS: Life Technologies and Expression Analysis (LTEA) Assay for Fas cell surface death receptor (FAS) using HepaRG (AID 2283447). Put shortly:
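Differentiated human HepaRG cells, pre-cultured 48 h, were exposed in duplicate for 48 h to 8-point half-log concentrations (top 100 uM, 0.5% DMSO) in serum-free induction medium; FAS mRNA measured by qRT-PCR, normalized to ACTB/GAPDH/POLR2A, bidirectional fit versus DMSO.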

Read-out in test [18]: CFLAR gene, CFLAR (gene 8837)
The experiment in a line: LTEA_HepaRG_CFLAR: Life Technologies and Expression Analysis (LTEA) Assay for CFLAR gene using HepaRG (AID 2283455). The method in brief: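 Gain- or loss-of-signal changes in CFLAR transcript were fitted bidirectionally relative to 0.5% DMSO. Cells (HepaRG, duplicate wells) were dosed for 48 h across eight half-log concentrations topping at 100 uM; quantitation by TaqMan qRT-PCR.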

Sequence of Broad substrate specificity ATP-binding cassette transporter ABCG2 (Homo sapiens) (Q9UNQ0 whole entry, looked up): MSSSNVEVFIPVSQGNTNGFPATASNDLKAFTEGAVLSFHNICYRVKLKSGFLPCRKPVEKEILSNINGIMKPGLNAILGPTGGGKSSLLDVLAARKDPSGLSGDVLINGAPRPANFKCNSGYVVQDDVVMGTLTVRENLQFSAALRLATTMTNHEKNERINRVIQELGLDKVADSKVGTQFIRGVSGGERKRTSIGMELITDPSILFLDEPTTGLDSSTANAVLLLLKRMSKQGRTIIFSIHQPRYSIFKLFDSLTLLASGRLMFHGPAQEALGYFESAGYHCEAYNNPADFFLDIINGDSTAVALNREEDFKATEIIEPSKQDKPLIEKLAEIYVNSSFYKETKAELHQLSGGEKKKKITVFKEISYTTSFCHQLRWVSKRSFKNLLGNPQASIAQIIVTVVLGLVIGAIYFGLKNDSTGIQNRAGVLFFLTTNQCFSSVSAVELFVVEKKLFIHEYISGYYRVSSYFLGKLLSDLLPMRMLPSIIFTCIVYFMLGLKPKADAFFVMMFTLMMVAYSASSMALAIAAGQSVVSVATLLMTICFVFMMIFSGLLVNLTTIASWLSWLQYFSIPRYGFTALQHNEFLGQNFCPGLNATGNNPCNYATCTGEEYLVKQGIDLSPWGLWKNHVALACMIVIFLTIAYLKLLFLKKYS
Sequence of Fatty acid synthase (Homo sapiens) (P49327 whole entry, looked up): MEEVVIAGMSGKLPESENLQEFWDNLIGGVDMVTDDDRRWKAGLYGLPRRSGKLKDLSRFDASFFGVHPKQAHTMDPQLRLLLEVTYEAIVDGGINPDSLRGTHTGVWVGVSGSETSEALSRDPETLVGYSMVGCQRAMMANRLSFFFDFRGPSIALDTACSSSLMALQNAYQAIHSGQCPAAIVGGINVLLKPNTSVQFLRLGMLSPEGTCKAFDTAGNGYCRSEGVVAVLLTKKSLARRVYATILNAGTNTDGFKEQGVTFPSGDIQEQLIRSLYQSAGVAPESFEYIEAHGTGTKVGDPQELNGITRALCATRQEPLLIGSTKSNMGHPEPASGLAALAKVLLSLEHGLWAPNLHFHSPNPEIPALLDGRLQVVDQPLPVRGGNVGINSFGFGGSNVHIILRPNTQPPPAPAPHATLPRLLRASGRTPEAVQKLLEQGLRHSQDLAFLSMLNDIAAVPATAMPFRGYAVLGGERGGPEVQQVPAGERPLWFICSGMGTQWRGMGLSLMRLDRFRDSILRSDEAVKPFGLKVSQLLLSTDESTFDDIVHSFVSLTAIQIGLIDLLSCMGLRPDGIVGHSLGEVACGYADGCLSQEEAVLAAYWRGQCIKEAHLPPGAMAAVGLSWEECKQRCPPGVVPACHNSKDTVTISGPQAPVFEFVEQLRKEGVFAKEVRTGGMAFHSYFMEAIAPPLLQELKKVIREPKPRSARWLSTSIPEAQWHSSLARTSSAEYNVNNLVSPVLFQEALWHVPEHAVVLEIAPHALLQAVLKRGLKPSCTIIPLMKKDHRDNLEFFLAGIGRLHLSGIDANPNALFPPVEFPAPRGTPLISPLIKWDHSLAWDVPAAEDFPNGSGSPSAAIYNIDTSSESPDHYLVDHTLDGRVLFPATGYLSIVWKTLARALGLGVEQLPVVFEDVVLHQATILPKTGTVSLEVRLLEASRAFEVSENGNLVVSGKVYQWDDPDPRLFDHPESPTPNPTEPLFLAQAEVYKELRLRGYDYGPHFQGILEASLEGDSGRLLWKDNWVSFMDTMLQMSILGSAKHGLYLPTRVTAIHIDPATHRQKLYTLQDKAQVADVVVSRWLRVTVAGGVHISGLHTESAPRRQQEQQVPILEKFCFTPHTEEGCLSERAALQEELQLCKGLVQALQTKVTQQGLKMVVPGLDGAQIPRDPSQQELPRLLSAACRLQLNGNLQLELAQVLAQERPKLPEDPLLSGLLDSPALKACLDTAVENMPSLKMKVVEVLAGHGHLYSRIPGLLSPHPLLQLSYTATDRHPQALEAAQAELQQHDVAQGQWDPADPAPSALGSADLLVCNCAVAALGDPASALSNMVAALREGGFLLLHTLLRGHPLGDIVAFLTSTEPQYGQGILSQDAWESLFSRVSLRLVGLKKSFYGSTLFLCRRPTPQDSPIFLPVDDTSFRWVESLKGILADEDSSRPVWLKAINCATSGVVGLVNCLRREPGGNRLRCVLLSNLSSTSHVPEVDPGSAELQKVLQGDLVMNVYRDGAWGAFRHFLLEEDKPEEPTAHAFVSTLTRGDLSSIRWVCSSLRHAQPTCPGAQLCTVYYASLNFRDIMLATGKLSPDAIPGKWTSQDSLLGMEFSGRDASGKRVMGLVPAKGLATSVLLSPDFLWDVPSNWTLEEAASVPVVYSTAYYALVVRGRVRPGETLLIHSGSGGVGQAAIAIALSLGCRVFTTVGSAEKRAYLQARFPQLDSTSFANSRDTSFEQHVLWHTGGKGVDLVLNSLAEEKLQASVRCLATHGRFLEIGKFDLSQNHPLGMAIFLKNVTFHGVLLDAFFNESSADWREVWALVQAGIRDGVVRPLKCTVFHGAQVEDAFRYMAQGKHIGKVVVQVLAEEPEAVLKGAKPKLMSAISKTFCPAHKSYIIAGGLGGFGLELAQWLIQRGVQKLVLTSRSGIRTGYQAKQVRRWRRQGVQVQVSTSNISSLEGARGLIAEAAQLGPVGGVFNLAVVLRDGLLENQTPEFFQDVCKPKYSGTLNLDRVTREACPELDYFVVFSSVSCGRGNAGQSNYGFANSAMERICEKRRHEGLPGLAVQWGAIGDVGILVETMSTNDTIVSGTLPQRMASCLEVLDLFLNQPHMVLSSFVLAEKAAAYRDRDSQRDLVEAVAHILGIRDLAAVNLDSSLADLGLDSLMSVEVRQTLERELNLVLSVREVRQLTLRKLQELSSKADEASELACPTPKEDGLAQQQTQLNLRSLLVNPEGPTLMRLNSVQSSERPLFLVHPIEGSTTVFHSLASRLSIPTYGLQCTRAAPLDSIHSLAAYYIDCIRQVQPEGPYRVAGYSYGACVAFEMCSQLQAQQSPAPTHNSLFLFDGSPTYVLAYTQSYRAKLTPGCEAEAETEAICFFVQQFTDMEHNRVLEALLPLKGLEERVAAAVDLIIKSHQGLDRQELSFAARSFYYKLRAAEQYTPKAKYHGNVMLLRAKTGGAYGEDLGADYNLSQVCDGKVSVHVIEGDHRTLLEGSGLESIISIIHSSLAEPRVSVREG

`CNCc1ccc(NC(=O)c2c[nH]c3c2C(=O)CCC3)cc1`: the outcome in test [1], in test [2], in test [3], in test [4], in test [5] and in test [6] was inactive. The compound was classed as inactive in test [8], in test [9], in test [10], in test [11], in [12] and in [13]. The call in [14], in test [15] and in test [16] was inactive. Also, the AC50 in [7] was 73.8 µM (active).

`CC(=O)OCCC(C)C`: the compound was called inactive in test [1], in [2], in [3], in [4], in test [5] and in test [6]. Moreover, the compound was called inactive in [8], in test [9], in test [10], in test [11], in [12] and in test [13]. In addition, the call in [14] and in test [16] was inactive. The AC50 in test [7] was 73.2 µM (active).

With `Cc1[nH]cnc1C[C@H]1CCc2c(C)c3ccccc3n2C1=O`, the AC50 in test [1] is 29.9 µM (active); in [4] it was 79.7 µM (active); in test [5] it was 24.3 µM (active); in test [6], 32 µM (active); in test [7] it was 10.7 µM (active); in test [8] it was 75.4 µM (active). The AC50 was 62 µM (active) in test [9]; 68.5 µM (active) in [11]; 25.2 µM (active) in [12]; 10.6 µM (active) in test [13]; 22.7 µM (active) in [14]; 31.3 µM (active) in test [15]. Moreover, the outcome in test [3], in [10] and in test [16] was inactive.

On to `On1ccccc1=S`, for which the outcome in test [1], in test [3], in test [4], in test [5], in test [6] and in [7] was inactive. The compound was classed as inactive in [8], in test [9], in test [10], in test [11], in [12] and in test [13]. Besides, the outcome in test [14], in test [15] and in test [16] was inactive.

Turning to `CC(C)=CCC/C(C)=C\CO`, the compound was called inactive in test [1], in test [2], in [3], in [4], in test [5] and in [6]. Moreover, the outcome in [8], in test [9], in test [10], in test [11], in test [12] and in test [13] was inactive. The call in test [14], in test [15] and in [16] was inactive.

Turning to `CC/C(=C\C(=N/O)C(N)=O)C(C)[N+](=O)[O-]` (stereo not drawn), the outcome in [1], in test [2], in test [3], in [4], in [5] and in test [6] was inactive. Besides, the outcome in test [8], in test [9], in test [10], in test [11], in test [12] and in test [13] was inactive. Also, the outcome in [14] and in test [16] was inactive. In addition, in test [7], the AC50 is 31.9 µM (active).

Regarding `COC(=O)CC(=O)OC`, the compound was called inactive in test [17], in [3], in test [4], in test [5], in test [6] and in [18]. The compound was called inactive in [8], in test [9], in test [10], in test [11], in test [12] and in test [13]. For the same compound, the compound was classed as inactive in test [14], in test [15] and in test [16]. Moreover, the AC50 in test [1] and in test [7] was 50 µM (active) in each case.
